Holding throughout (test): DAPPL (digital affinity profiling via proximity ligation, sequencing); 10 mM Tris-HCl pH 7.5, 50 mM NaCl, 1 mM DTT, 4% glycerol, room temperature, 30 min; GST-TFs on glutathione beads, 16-mer random dsDNA library, 0.1% formaldehyde crosslink after washing; high values mean tight binding
Common to all, as to conditions: protein: recombinant; tags: N-terminal GST; dsDNA, one strand shown

The target of one experiment is T1, ELK1 (Homo sapiens, UniProt P19419 1-428).
T1 sequence: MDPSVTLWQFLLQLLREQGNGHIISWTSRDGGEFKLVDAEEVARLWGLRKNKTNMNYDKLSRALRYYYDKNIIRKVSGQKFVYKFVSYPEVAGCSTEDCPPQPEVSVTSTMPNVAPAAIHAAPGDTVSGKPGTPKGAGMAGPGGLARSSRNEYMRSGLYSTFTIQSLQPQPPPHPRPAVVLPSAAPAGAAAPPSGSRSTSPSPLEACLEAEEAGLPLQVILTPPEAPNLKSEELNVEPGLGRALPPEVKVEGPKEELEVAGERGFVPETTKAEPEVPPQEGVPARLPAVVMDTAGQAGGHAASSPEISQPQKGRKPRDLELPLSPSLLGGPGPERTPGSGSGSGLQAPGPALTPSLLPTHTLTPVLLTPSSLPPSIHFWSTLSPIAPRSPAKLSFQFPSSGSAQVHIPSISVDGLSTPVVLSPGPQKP
An outline of the steps:
(§1)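 GST fusions of human transcription factors were expressed in yeast and captured with glutathione beads. Once given DNA barcodes and pooled alongside a tag-only sample, they were incubated for 30 min at room temperature with 200 nmole of a random double-stranded 16-mer DNA library in Tris/NaCl/DTT/glycerol buffer, then washed, crosslinked (0.1% formaldehyde), proximity-ligated, PCR-amplified and sequenced on an Illumina NextSeq500. The binding signal of each hexamer is its read frequency for a factor divided by its frequency for the tag-only sample.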

For a further experiment, the target named is T2, ERG (Homo sapiens, UniProt P11308 1-479).
T2 sequence: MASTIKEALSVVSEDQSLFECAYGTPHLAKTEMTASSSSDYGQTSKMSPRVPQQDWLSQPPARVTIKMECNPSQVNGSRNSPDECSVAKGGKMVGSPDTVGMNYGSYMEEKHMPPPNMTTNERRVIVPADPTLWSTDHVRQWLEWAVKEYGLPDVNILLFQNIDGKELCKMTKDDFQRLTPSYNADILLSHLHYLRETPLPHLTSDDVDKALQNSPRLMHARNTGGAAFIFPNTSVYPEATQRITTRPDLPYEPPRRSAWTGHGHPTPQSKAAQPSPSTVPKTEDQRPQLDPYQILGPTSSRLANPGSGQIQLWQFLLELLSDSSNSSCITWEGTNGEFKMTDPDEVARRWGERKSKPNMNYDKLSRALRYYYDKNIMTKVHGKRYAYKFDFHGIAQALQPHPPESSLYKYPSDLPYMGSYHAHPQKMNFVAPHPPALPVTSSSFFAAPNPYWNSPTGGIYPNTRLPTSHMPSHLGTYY
An outline of the steps: as §1

The next experiment deals with ETV5 (Homo sapiens, UniProt P41161 1-510). The gist of the method:
as §1

In another experiment the target is T3, ELK4 (Homo sapiens, UniProt P28324-2 1-405).
T3 sequence: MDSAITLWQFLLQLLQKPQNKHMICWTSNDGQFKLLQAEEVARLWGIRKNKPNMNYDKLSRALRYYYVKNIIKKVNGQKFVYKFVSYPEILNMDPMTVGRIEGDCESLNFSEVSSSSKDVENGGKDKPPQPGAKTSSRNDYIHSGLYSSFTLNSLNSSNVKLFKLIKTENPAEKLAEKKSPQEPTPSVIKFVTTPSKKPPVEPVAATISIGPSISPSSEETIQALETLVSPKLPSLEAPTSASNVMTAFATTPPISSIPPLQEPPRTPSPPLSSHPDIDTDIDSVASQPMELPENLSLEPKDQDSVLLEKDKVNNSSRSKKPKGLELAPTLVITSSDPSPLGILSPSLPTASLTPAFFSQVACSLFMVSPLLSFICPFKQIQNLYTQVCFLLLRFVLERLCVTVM
The gist of the method: as §1

The target in a further experiment is T4, ETV2 (Homo sapiens, UniProt O00321 1-342).
T4 sequence: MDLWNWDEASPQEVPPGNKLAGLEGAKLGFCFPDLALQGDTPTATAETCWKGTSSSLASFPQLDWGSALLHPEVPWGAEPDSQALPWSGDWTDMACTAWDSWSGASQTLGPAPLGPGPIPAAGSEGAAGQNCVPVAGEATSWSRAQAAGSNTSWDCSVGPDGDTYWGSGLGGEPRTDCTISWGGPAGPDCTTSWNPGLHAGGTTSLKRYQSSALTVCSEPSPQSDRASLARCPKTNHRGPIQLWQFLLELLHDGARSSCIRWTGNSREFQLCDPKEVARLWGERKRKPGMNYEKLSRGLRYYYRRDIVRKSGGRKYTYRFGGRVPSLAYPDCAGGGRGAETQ
An outline of the steps:
as §1

Another experiment deals with ETV1 (Homo sapiens, UniProt P50549 1-477). The gist of the method:
as §1

The next experiment has as its target T5, ETV3L (Homo sapiens, UniProt Q6ZN32 1-361).
T5 sequence: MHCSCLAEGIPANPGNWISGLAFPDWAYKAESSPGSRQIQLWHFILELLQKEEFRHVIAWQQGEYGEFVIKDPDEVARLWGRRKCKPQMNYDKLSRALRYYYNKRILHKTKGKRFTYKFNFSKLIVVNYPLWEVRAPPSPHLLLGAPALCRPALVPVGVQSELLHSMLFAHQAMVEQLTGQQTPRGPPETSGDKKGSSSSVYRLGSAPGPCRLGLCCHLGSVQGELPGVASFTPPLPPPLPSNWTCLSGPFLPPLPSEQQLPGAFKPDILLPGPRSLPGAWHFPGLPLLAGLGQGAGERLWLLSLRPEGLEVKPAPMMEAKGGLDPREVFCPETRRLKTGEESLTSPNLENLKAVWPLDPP
The gist of the method: as §1

The target of the next experiment is T6, ETS2 (Homo sapiens, UniProt P15036 1-469).
T6 sequence: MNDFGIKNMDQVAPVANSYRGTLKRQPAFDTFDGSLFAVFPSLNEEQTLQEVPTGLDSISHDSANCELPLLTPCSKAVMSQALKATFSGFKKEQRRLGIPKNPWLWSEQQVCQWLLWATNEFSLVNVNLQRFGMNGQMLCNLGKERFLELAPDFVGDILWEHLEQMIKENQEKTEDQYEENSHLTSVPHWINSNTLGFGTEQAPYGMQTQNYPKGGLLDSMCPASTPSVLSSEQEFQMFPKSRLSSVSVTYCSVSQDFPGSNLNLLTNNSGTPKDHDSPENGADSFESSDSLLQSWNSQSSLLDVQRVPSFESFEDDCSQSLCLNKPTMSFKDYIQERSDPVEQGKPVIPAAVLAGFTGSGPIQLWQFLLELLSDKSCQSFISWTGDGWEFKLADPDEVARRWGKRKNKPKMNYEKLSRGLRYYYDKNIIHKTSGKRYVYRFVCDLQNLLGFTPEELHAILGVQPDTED
An outline of the steps:
as §1

A further experiment addresses T7, ETV7 (Homo sapiens, UniProt Q9Y603 1-341).
T7 sequence: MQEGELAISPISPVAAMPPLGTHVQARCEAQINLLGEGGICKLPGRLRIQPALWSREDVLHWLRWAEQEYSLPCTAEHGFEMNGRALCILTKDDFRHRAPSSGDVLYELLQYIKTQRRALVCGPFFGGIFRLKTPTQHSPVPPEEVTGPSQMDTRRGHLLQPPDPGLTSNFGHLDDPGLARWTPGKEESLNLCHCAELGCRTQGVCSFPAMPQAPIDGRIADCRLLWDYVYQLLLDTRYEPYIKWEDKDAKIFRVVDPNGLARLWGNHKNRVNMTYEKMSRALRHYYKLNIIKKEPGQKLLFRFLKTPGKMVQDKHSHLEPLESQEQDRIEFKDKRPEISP
An outline of the steps: as §1

The next experiment deals with T8, ETV3 (Homo sapiens, UniProt P41162-2 1-143).
T8 sequence: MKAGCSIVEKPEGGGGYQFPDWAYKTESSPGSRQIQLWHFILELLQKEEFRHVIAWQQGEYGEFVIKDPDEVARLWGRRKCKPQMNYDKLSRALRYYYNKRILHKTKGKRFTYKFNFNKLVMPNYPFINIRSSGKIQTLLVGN
The gist of the method: as §1

The next experiment deals with ETV6 (Homo sapiens, UniProt P41212 1-452). An outline of the steps: as §1
ETV6, sequence (P41212 whole entry): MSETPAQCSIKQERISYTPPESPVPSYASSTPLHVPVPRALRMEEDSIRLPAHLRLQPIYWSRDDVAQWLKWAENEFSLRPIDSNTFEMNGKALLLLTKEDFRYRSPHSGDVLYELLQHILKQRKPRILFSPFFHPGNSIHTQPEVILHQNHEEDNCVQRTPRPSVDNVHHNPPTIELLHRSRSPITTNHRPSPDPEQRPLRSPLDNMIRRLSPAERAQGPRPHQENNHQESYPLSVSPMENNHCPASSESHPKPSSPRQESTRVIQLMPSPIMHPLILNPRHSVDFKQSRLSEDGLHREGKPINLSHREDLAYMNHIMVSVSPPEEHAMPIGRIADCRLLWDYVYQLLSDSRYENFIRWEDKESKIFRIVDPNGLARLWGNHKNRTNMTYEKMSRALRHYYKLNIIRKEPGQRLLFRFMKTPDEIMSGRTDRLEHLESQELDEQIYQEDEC

ETV1, sequence (P50549 whole entry): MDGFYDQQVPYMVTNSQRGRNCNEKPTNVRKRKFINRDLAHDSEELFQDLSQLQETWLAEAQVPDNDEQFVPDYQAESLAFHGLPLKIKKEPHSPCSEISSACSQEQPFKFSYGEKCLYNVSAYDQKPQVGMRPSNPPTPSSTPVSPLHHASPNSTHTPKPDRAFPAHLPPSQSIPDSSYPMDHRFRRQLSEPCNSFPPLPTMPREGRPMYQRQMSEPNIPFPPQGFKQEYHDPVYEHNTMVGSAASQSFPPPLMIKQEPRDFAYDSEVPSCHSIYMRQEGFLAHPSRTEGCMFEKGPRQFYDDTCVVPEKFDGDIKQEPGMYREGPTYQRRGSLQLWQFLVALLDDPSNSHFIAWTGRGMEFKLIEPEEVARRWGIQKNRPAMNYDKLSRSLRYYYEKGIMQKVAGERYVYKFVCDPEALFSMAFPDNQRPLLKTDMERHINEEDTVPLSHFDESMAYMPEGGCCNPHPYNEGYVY
ETV5, sequence (P41161 whole entry): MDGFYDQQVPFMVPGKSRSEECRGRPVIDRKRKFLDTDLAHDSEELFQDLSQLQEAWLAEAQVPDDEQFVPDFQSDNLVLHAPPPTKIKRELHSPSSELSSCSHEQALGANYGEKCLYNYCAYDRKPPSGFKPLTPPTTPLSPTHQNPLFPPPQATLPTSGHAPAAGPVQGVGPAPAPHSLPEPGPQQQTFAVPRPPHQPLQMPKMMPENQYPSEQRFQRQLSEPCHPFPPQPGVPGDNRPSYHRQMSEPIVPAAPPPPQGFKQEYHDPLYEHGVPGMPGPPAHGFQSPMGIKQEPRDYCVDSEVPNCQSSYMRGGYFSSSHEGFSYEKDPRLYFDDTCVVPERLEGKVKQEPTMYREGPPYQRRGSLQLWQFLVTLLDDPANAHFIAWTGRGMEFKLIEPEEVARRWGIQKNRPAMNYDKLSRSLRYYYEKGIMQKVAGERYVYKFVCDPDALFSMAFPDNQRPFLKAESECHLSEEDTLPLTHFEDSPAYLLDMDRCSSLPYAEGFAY

Consider TCAGTT, for which the binding signal in the experiment with ELK1 is 1.03 fold enrichment (6-mer frequency, TF over GST control); with ERG, 1.03 fold enrichment (6-mer frequency, TF over GST control); with ETV5 it was 1 fold enrichment (6-mer frequency, TF over GST control); in the experiment with ELK4 it was 1.08 fold enrichment (6-mer frequency, TF over GST control); with ETV2, 1.05 fold enrichment (6-mer frequency, TF over GST control); with ETV1, 1.04 fold enrichment (6-mer frequency, TF over GST control). Besides, the binding signal with ETV3L is 1.05 fold enrichment (6-mer frequency, TF over GST control); with ETS2, 1.04 fold enrichment (6-mer frequency, TF over GST control); with ETV7 it was 1.02 fold enrichment (6-mer frequency, TF over GST control); with ETV3 it was 1.05 fold enrichment (6-mer frequency, TF over GST control); with ETV6, 1.03 fold enrichment (6-mer frequency, TF over GST control).
